According to PubChem BioAssay:
Active and inactive are the calls of the source.

Key:
Albumin (Bos taurus) = Albumin (Bos taurus) (UniProt P02769); test: bovine serum albumin binders on microarray, profiling panel, artefact control for SMM control protein annotation, biochemical, small-molecule microarray, Alexa647 label, 635/667 nm fluorescence (AID 1118); conditions: BSA-A647 binding, fluorescence 635 nm, higher = more signal;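 further: score merges 667 nm emission intensity and signal-to-noise per printed compound spot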
[1] = small-molecule microarray binders of probe aXIP, primary screen, biochemical, NeuroSMM set, 635/667 nm fluorescence (AID 1119); conditions: higher = more signal, called active from +8 up or from −8 down;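 further: probe is the protein aXip251-270 applied at 1 µg/mL to compound-printed slides; binding of probe to printed compounds measured as 667 nm fluorescence plus signal to noise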
[2] = small-molecule binders of probe aNOTCH3, primary screen, biochemical, small-molecule microarray, 635/667 nm fluorescence (AID 1120); conditions: higher = more signal;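 further: probe is a biotin-tagged antibody raised against NOTCH3 rather than NOTCH3 protein; score merges spot fluorescence near 667 nm with spot signal to noise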
[3] = small-molecule binders of probe aNOTCH2, primary screen, biochemical, small-molecule microarray, 635/667 nm fluorescence (AID 1121); conditions: higher = more signal;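 further: score merges feature fluorescence read at 667 nm with its signal to noise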
[4] = target: Carbonic anhydrase 2 (Homo sapiens) (UniProt P00918); test: CAII small-molecule binders, profiling panel, biochemical, small-molecule microarray, Alexa647-labelled CAII (AID 1122); conditions: CAII-A647 binding fluorescence, higher = more signal
[5] = COS7 lysate on small-molecule microarray, probe aHis, 635 nm (AID 1123); conditions: COS7 cell lysate, fluorescence, higher = more signal;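 further: z-score combines 667nm fluorescence intensity with signal-to-noise per printed compound spot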
[6] = compound binding in COS7 lysate, probe aLAP1, primary screen, cell lysate, small-molecule microarray (AID 1124); conditions: probe aLAP1, fluorescence, higher = more signal;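 further: lysate comes from COS7 cells expressing LAP1 and is applied at 0.3 µg/mL; score merges spot fluorescence near 667 nm with signal-to-noise over triplicate slides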
Sam68 (KHDRBS1) = test: Sam68 small-molecule binders, primary screen, biochemical, small-molecule microarray, 635 nm fluorescence (AID 1125); conditions: small-molecule microarray binding, higher = more signal;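 further: score merges 667 nm channel intensity with signal to noise over triplicate slides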
[7] = tested on: Chordin-like protein 2 (CHRDL2); test: CHRDL2 small-molecule binders, primary screen, biochemical, small-molecule microarray, 635 nm fluorescence (AID 1126); conditions: small-molecule microarray binding, fluorescence 635 nm; higher = more signal;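 further: printed compound slides probed with Chrdl2 protein at 4 µg/mL for 1 h at 4 C; score merges 667 nm emission intensity with signal to noise over three replicate slides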
[8] = target: Concanavalin-A (Canavalia ensiformis) (UniProt P02866); test: ConA small-molecule binders, primary screen, artefact control for SMM control protein annotation, biochemical, small-molecule microarray, Alexa647 label, 635 nm (AID 1127); conditions: ConA-A647 binding fluorescence, higher = more signal;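 further: z combines 667 nm emission intensity with signal-to-noise across three replicate slides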
Concanavalin-A (Canavalia ensiformis), sequence (P02866 whole entry, looked up): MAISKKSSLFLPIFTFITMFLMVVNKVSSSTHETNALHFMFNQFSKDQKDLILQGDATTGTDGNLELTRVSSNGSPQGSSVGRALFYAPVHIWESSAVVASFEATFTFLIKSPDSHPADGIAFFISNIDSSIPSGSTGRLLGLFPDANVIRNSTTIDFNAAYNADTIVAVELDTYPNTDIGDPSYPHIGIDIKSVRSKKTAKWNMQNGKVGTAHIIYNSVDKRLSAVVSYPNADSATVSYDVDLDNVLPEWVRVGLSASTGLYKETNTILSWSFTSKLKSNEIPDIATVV

Albumin (Bos taurus), sequence (P02769 whole entry, looked up): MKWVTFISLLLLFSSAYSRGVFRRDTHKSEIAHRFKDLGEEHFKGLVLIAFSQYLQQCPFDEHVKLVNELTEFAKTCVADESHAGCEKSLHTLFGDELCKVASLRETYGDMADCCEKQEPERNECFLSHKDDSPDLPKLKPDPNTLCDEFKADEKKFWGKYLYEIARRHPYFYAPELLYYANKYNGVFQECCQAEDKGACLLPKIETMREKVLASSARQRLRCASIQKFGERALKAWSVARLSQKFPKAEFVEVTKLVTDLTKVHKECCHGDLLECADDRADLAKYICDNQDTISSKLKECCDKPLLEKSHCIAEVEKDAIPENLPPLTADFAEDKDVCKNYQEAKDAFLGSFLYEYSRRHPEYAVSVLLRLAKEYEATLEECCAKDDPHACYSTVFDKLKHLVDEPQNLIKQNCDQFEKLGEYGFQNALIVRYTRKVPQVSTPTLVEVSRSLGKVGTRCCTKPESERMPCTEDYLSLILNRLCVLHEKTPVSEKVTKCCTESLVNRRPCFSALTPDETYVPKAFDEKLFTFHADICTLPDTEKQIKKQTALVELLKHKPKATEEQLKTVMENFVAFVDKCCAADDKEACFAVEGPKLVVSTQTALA

SMILES	composite z-score (Albumin (Bos taurus))	composite Z-score [1]	composite z-score [2]	composite z-score [3]	composite z-score [4]	composite z-score [5]	composite z-score [6]	composite z-score (Sam68 (KHDRBS1))	composite z-score [7]	composite z-score [8]
C[C@H]1C2[C@H](Cc3ccccc3)NC(=O)[C@]23C(=O)NCC(=O)N2CCC[C@H]2C(=O)NC/C=C\C/C=C/C3[C@@H]2O[C@]12C (stereo not given in full)	-0.674	-0.403 (inactive)	0.155	-0.176	0.718	-0.981	-0.632	-0.158	0.486	-0.351
CC(C)C[C@@H]1NC(=O)[C@H]2C[C@@H](C(=O)NCCCCCCNC(=O)CS)[C@@H](c3ccc(O)cc3)N2C1=O	0.291	0.741 (inactive)	-0.0581	0.0018	0.665	1.73	0.0905	1.3	0.986	1.11
C=CCOC(=O)[C@@H]1[C@H]2C(=O)O[C@H](c3ccccc3)[C@H](c3ccccc3)N2[C@H](c2ccc(OCCOC(=O)[C@H]3C[C@H]4C(=O)NCC(=O)N4[C@H]3c3ccc(O)cc3)cc2)[C@@]12C(=O)Nc1ccc(I)cc12	-1.07	0.683 (inactive)	-0.0711	-0.117	0.323	1.94	-0.159	1.29	0.826	1.16
C=CCOC(=O)[C@H]1[C@@H]2C(=O)O[C@@H](c3ccccc3)[C@@H](c3ccccc3)N2[C@@H](c2ccc(OCCOC(=O)[C@@H]3C[C@@H]4C(=O)N[C@@H](CC(C)C)C(=O)N4[C@@H]3c3ccc(O)cc3)cc2)[C@]12C(=O)Nc1ccc(I)cc12	0.822	1.65 (inactive)	0.0469	-0.0486	0.668	2.52	0.0414	1.3	1.33	1.13
O=c1cccc(-c2ccccc2C(F)(F)F)o1	0.747	0.3 (inactive)	0.583	0.581	0.354	0.491	-0.148	-0.519	-0.223	-0.407
CCc1cccc(NC(=O)O[C@H]2[C@H](OC(=O)Nc3ccc4c(c3)OCO4)[C@H](OC(=O)Nc3ccc4c(c3)OCO4)[C@@H](OC)O[C@@H]2CO)c1	0.208	1.31 (inactive)	0.337	0.817	0.486	2.46	-0.0378	1.29	-0.0095	1.14
COCCOC(=O)N1C(=O)[C@@]2(c3cc(C#CC4=CCCCC4)ccc31)[C@H](c1ccc(OCCO)cc1)N1[C@H](c3ccccc3)[C@H](c3ccccc3)OC(=O)[C@H]1[C@@H]2C(=O)N1CCCCCCC1	0.263	2 (inactive)	0.809	0.0784	0.623	2.41	0.903	1.3	0.91	1.11
C=CC[C@]1(C(=O)NCc2ccccc2)COC(c2ccc(OCCCO)cc2)=N1	0.981	3.11 (inactive)	0.0789	0.114	0.84	2.75	1.46	-0.297	-0.623	-0.507
CC(C)C[C@@H]1NC(=O)[C@@H]2C[C@H](C(=O)O)[C@H](c3ccc(O)cc3)N2C1=O	-1.01	0.102 (inactive)	0.0488	-0.106	0.558	0.68	0.186	1.31	1.15	1.21
COC(=O)[C@@]1(Cc2ccc(F)cc2)[C@H]2c3cc(C(=O)N(C)C)n(CCn4cc([N+](=O)[O-])nc4C)c3C[C@H]2CN1C(=O)c1ccccc1	0.781	-0.133 (inactive)	0.0203	0.107	0.477	2.02	0.317	0.155	-0.187	0.294
CN(C)C(=O)[C@]1(Cc2ccccc2)N=C(c2ccc(OCCCO)cc2)O[C@@H]1c1ccccc1	0.62	0.572 (inactive)	-0.046	-0.0531	0.687	2.68	0.429	0.978	-1.01	0.915
